SMILES strings stand for the structures. Records with an inconclusive call do not appear. The source made the active and inactive calls. The calls were made as follows: active = hit-call score of the fitted dose curve at least 0.9, where 1 is the maximum; inconclusive = response in the unintended direction; inactive = score below 0.9.

This assay addresses human Protein Kinase C, zeta (PKCz), PRKCZ (gene 5590) (UniProt Q05513). Nature of the assay: NVS_ENZ_hPKCz: NovaScreen (NVS) Enzymatic Assay for human Protein Kinase C, zeta (PKCz). As for the experimental part:
NVS_ENZ_hPKCz is a biochemical, single-readout assay that uses extracted gene-proteins in a cell-free assay. Measurements were taken 1 hour after chemical dosing in a 384-well plate.NVS_ENZ_hPKCz is one of one assay component(s) measured or calculated from the NVS_ENZ_hPKCz assay. It is designed to make measurements of enzyme activity, a form of enzyme reporter, as detected with fluorescence intensity signals by Fluorescence and electrophoretic mobility shift technology.Data from the assay component NVS_ENZ_hPKCz was analyzed into 1 assay endpoint. This assay endpoint, NVS_ENZ_hPKCz, was analyzed in the positive analysis fitting direction relative to DMSO as the negative control and baseline of activity. Using a type of enzyme reporter, loss-of-signal activity can be used to understand changes in the enzymatic activity as they relate to the gene PRKCZ. Furthermore, this assay endpoint can be referred to as a primary readout, because this assay has produced multiple assay endpoints where this one serves a enzymatic activity function. To generalize the intended target to other relatable targets, this assay endpoint is annotated to the kinase intended target family, where the subfamily is serine/threonine kinase. […]

Sequence of human Protein Kinase C, zeta (PKCz), PRKCZ (gene 5590) (Q05513 whole entry, looked up): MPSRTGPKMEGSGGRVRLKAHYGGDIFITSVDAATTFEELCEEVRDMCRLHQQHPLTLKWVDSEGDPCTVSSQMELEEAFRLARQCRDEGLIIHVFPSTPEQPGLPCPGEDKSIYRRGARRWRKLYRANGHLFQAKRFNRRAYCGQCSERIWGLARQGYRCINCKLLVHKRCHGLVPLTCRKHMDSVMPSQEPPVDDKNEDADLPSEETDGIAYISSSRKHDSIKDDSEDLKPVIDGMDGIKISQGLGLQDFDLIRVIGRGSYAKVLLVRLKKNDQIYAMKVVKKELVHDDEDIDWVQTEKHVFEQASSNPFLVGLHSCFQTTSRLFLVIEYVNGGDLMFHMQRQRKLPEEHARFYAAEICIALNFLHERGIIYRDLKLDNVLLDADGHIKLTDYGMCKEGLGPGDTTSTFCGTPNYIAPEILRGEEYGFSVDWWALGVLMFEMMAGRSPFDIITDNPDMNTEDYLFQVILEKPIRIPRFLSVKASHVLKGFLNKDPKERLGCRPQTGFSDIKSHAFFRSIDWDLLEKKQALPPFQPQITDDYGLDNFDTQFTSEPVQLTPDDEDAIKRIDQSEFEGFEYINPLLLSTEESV

`CCCCC(CC)COC(=O)c1ccccc1C(=O)O` (stereo unspecified): the result was inactive.

The record behind these values is PubChem BioAssay AID2283193 (EPA ToxCast).
